The nature of experiment [1]: Viability qHTS for spleen associated tyrosine kinase inhibitor (SYKi) naive MV4-11 cells (AID 1963823). Further: nearly all actives have a fitted effect of over 40% in size. An outline of the steps:
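In this viability screen, compounds acted on SYK inhibitor naive MV4-11 cells for three days (72 hr, 37 C). Remaining viable cells were measured by CellTiter-Glo luminescence following a 10 min room-temperature development.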
(In general: In qHTS, concentration-response curves come from the screen itself.)

A short description of experiment [2]: Quantitative highthroughput screen to assess conditional lethalithy of NOMO1 cells grown in RPMI1640 with dialyzed fetal bovine serum (RPMI+ds) (AID 1963877). Further: nearly all actives have a fitted effect of over 30% in size.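 On Viability: series mostly up to about 46 µM; 100% = DMSO control wells and 0% = empty wells.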 An outline of the steps:
(§1)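 Each medium arm—HPLM with 10% dialyzed FBS, or RPMI1640 with 5 mM glucose and 10% untreated or dialyzed FBS—was screened against an 11-point, 3-fold compound titration for 48 h at 37 °C, with CellTiter-Glo luminescence as endpoint.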

Experiment [3] is described as follows: Quantitative highthroughput screen to assess conditional lethalithy of NOMO1 cells grown in Human Plasma-Like Medium with dialyzed fetal bovine serum (HPLM+ds) (AID 1963878). Further: nearly all actives have a fitted effect of over 35% in size.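 On Viability: 100% = DMSO wells and 0% = empty wells on each plate.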 An outline of the steps: as §1
Experiment [4] is described as follows: Quantitative highthroughput screen to assess conditional lethalithy of P12 Ichikawa cells grown in Human Plasma-Like Medium with dialyzed fetal bovine serum (HPLM+ds) (AID 1963879). Further: nearly all actives have a fitted effect of over 35% in size. On Viability: series mostly up to about 46 µM. To be noted: Potency: viability. In short, it runs like this:
as §1

Experiment [5] is described as follows: Quantitative highthroughput screen to assess conditional lethalithy of P12 Ichikawa cells grown in RPMI1640 with dialyzed fetal bovine serum (RPMI+ds) (AID 1963880). Further: nearly all actives have a fitted effect of over 35% in size.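 On Viability: 100% = DMSO wells and 0% = empty wells on each plate.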 To be noted: Potency: P12-Ichikawa viability. In short, it runs like this: as §1
The nature of experiment [6]: Quantitative highthroughput screen to assess conditional lethalithy of P12 Ichikawa cells grown in RPMI1640 with untreated serum (RPMI+s) (AID 1963881). Further: nearly all actives have a fitted effect of over 35% in size.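 On Viability: series mostly up to about 46 µM; 100% = DMSO wells and 0% = empty wells without cells.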 To be noted: Potency: viability. In short, it runs like this: as §1
Experiment [7] can be described thus: Cellular viability qHTS for adrenocortical cancer (ACC) cell line SW-13 (AID 1963989). Further: nearly all actives have a fitted effect of over 65% in size.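 On activity (max response): cells grown in serum-free medium with ITS supplement; on the % scale 0 is the no-effect control and ±100 the full control effect.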 To be noted: SW-13 ACC cells viability, CellTiter-Glo, 48 h; activity (max response): hits give low values. In short, it runs like this: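 48 h treatment, SW-13 in ITS/DMEM serum-free; doses up to 46 uM; readout CellTiter-Glo luminescence; curve fit four-parameter logistic.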

A short description of experiment [8]: Cellular viability qHTS for adrenocortical cancer (ACC) cell line NCI-H295R (AID 1963990). Further: nearly all actives have a fitted effect of over 60% in size. An outline of the steps:
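Compound titrations (up to 46 uM final) are applied to NCI-H295R cultures for 48 h at 37C. Viable cell number is estimated by CellTiter-Glo signal, normalised to DMSO and doxorubicin controls.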

A short description of experiment [9]: Quantitative highthroughput screen to assess conditional lethalithy of NOMO1 cells grown in RPMI1640 with untreated serum (RPMI+s) (AID 1963876). Further: nearly all actives have a fitted effect of over 35% in size.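 On Viability: 100% = DMSO wells and 0% = empty wells without cells.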 An outline of the steps:
as §1

A short description of experiment [10]: Quantitative highthroughput screen to assess conditional lethalithy of SEM cells grown in Human Plasma-Like Medium with dialyzed fetal bovine serum (HPLM+ds) (AID 1963882). Further: nearly all actives have a fitted effect of over 35% in size. On Viability: series mostly up to about 46 µM. In short, it runs like this: as §1
Experiment [11] can be described thus: Quantitative highthroughput screen to assess conditional lethalithy of SEM cells grown in RPMI1640 with unreated serum (RPMI+s) (AID 1963883). Further: nearly all actives have a fitted effect of over 35% in size.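 On Viability: 100% = DMSO wells and 0% = empty wells without cells.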 In short, it runs like this:
as §1

Experiment [12] is described as follows: Quantitative highthroughput screen to assess conditional lethalithy of SEM cells grown in RPMI1640 with dialyzed fetal bovine serum (RPMI+ds) (AID 1963884). Further: nearly all actives have a fitted effect of over 35% in size.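 On Viability: series mostly up to about 46 µM; 100% = DMSO control wells and 0% = empty wells without cells.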 In short, it runs like this:
as §1

Where “and” joins values, the source holds several entries; their conditions need not be identical. Equal values may be shown once. Results filed as inconclusive are left out. Unmarked numbers belong to inactive results. Calls of active or inactive are those of the source. The call rests on the fitted dose curve; in most records, active means well fitted curve in the direction sought with a large enough effect; inconclusive means small, poorly fitted or top-dose-only effect, or another doubt; inactive means no such curve, though single readings can be large; an effect the other way counts as inactive or inconclusive.
Potency means the concentration at half of the fitted maximal effect.

`COc1cc(Nc2ncc(F)c(Nc3ccc4c(n3)N(COP(=O)(O)O)C(=O)C(C)(C)O4)n2)cc(OC)c1OC`: the Potency is 92 nM (active) and 259 nM (active) and 83.3 nM (active) in experiment [1]; 14100 nM (active) in [7]; 15.8 µM (active) in [8]. Moreover, the Potency entry in [2], in [3], in experiment [4], in experiment [5] and in [6] was “inactive” throughout.
As to `CC(C)c1cc(C(C)C)c(CC(=O)NS(=O)(=O)Oc2c(C(C)C)cccc2C(C)C)c(C(C)C)c1`, the Potency in [1] is 11.6 µM (active). In addition, the Potency result in experiment [9], in [3], in experiment [4], in [5], in experiment [6] and in [10] was “inactive” each time. Also, the Potency result in experiment [11] and in [12] was “inactive” throughout. Besides, the activity (max response) in experiment [7] is -25.2%.
Consider `CC(=O)O[C@H]1C(=O)[C@@]2(C)C([C@H](OC(=O)c3ccccc3)[C@]3(O)C[C@H](OC(=O)[C@H](O)[C@@H](NC(=O)c4ccccc4)c4ccccc4)C(C)=C1C3(C)C)[C@]1(OC(C)=O)CO[C@@H]1C[C@@H]2O` (stereo partly drawn), for which the Potency in experiment [1] is 5.1 nM (active) and 8.3 nM (active); in [9], 1.3 nM (active); in experiment [8] it was 0.1 µM (active).
As to `CCOC(=O)C1=C[C@]2(CC)CCCN3CCc4c(n1c1ccccc41)[C@@H]32`, in [1], the Potency is 13.3 µM (active). In addition, the Potency entry in [4], in [10] and in [12] was “inactive” each time.
For `COc1cc2nccc(Oc3ccc(NC(=O)Nc4cc(C)on4)c(Cl)c3)c2cc1OC`, the Potency in experiment [1] is 0.372 µM (active); in experiment [11], 3320 nM (active); in experiment [12], 4690 nM (active); in experiment [7], 11200 nM (active); in experiment [8], 14.1 µM (active). Besides, the Potency entry in experiment [9] and in experiment [3] was “inactive” each time.
Take `NS(=O)(=O)NCCNc1nonc1C(=Nc1ccc(F)c(Br)c1)NO`: the Potency result in experiment [1] and in experiment [8] was “inactive” throughout. For the same compound, the Potency in [2] was 8310 nM (active); in experiment [4], 2340 nM (active); in experiment [5], 8310 nM (active); in experiment [6] it was 5240 nM (active); in [10], 16600 nM (active); in experiment [11], 3310 nM (active). For the same compound, the Potency in experiment [12] is 9330 nM (active). In addition, in experiment [7], the activity (max response) was -16.2%.
Consider `C#Cc1cccc(Nc2ncnc3cc(OCCOC)c(OCCO)cc23)c1`, for which the Potency in experiment [1] is 1.48 µM (active); in [3], 9350 nM (active); in experiment [11], 20900 nM (active); in [7] it was 6310 nM (active).
As for `CC1(C)CCC(C)(C)c2cc(NC(=O)c3ccc(C(=O)O)cc3)ccc21`, the Potency result in experiment [1], in [2], in experiment [4], in experiment [6], in [10] and in experiment [11] was “inactive” throughout. Further, the Potency entry in [12] and in [8] was “inactive” throughout. For the same compound, the activity (max response) in experiment [7] is -9.24%.
Turning to `CC(C)c1cc(-c2n[nH]c(=O)n2-c2ccc3c(ccn3C)c2)c(O)cc1O`, the Potency in experiment [1] was 9.2 nM (active) and 9.3 nM (active); in [9] it was 118 nM (active); in experiment [2], 93.5 nM (active); in experiment [10], 74.3 nM (active); in experiment [11], 59 nM (active); in experiment [7] it was 282 nM (active). Further, in [8], the Potency was 0.0126 µM (active).
As for `CN(C)C(=O)C(CCN1CCC(O)(c2ccc(Cl)cc2)CC1)(c1ccccc1)c1ccccc1`, the Potency in experiment [1] was 16.8 µM (active) and 14.8 µM (active); in experiment [2] it was 20900 nM (active); in experiment [7] it was 5170 nM (active); in experiment [8] it was 1.84 µM (active) and 28.2 µM (active).
`O=C(NCC1CN(c2ccc(N3CCOCC3=O)cc2)C(=O)O1)c1ccc(Cl)s1` (stereo not drawn): the Potency entry in [1], in experiment [10], in experiment [11], in [12] and in [8] was “inactive” each time. Also, the Potency in experiment [9] was 418 nM (active); in experiment [4], 2960 nM (active); in experiment [6] it was 2960 nM (active). Besides, the activity (max response) in [7] was -21.7% and -9.76%.
For `Cc1cc(Nc2cc(N3CCN(C)CC3)nc(Sc3ccc(NC(=O)C4CC4)cc3)n2)n[nH]1`, the Potency is 0.0461 µM (active) in experiment [1]; 332 nM (active) in experiment [4]; 296 nM (active) in experiment [6]; 418 nM (active) in experiment [10]; 372 nM (active) in [11]; 332 nM (active) in experiment [12]. Also, in [8], the Potency was 15.8 µM (active).
Turning to `COC(=O)Nc1nc2ccc(C(=O)c3ccc(F)cc3)cc2[nH]1`, the Potency in experiment [1] is 731 nM (active) and 332 nM (active); in [7], 355 nM (active); in [8], 0.112 µM (active). Moreover, the Potency result in experiment [9] and in experiment [2] was “inactive” throughout.
Consider `N#Cc1ccnc(N2C(=O)CC[C@H]2C(=O)N(c2cncc(F)c2)[C@H](C(=O)NC2CC(F)(F)C2)c2ccccc2Cl)c1`, for which the Potency entry in experiment [1] and in experiment [8] was “inactive” each time. Moreover, the Potency in experiment [9] was 2340 nM (active); in experiment [4], 1480 nM (active); in experiment [6] it was 2950 nM (active); in experiment [10] it was 3310 nM (active); in [11], 1320 nM (active); in experiment [12], 3310 nM (active).
Take `CC(=O)OC[C@@H]1O[C@@H](n2ccc(=O)[nH]c2=O)[C@H](OC(C)=O)[C@H]1OC(C)=O`: the Potency entry in [1], in [5], in [6], in [10], in experiment [12] and in experiment [8] was “inactive” each time.
As to `N[C@@]1(C(=O)O)CS(=O)(=O)[C@H]2[C@H](C(=O)O)[C@H]21`, the Potency result in experiment [1], in experiment [9], in [3], in [4], in [5] and in experiment [8] was “inactive” each time. Moreover, the activity (max response) in experiment [7] was 10.9%.
Regarding `O=C1NC(=O)C(c2cnc3ccccn23)=C1c1cn2c3c(cc(F)cc13)CN(C(=O)N1CCCCC1)CC2`, the Potency in experiment [1] was 231 nM (active) and 833 nM (active); in experiment [4] it was 588 nM (active); in experiment [5] it was 5880 nM (active); in experiment [6], 166 nM (active); in experiment [10], 20.9 nM (active); in [11], 18.6 nM (active). Besides, the figures for the Potency in experiment [12] and in experiment [8] were 16.6 nM (active) and 25.1 µM (active), respectively. Also, the Potency result in experiment [2] is “inactive”.
In the case of `Nc1nccc(Oc2ccc(NC(=O)c3c[nH]cc(-c4ccc(F)cc4)c3=O)cc2F)c1Cl`, the Potency in experiment [1] is 0.0295 µM (active); in experiment [3], 20900 nM (active); in [5], 26400 nM (active); in experiment [11] it was 590 nM (active); in experiment [7], 8910 nM (active); in experiment [8], 10 µM (active).

These data come from PubChem BioAssay (NCATS).
